This passage reports binding signal results from paper PMC7862700, “An all-to-all approach to the identification of sequence-specific readers for epigenetic DNA modifications on cytosine”.

Experiment in all cases: DAPPL (digital affinity profiling via proximity ligation, sequencing); 10 mM Tris-HCl pH 7.5, 50 mM NaCl, 1 mM DTT, 4% glycerol, room temperature, 30 min; GST-TFs on glutathione beads, 16-mer random dsDNA library, 0.1% formaldehyde crosslink after washing; high values mean tight binding
What all share (conditions): protein: recombinant; tags: N-terminal GST; dsDNA, one strand shown

For one experiment, the target named is T1, ERF (Homo sapiens, UniProt P50548 1-548).
T1 sequence: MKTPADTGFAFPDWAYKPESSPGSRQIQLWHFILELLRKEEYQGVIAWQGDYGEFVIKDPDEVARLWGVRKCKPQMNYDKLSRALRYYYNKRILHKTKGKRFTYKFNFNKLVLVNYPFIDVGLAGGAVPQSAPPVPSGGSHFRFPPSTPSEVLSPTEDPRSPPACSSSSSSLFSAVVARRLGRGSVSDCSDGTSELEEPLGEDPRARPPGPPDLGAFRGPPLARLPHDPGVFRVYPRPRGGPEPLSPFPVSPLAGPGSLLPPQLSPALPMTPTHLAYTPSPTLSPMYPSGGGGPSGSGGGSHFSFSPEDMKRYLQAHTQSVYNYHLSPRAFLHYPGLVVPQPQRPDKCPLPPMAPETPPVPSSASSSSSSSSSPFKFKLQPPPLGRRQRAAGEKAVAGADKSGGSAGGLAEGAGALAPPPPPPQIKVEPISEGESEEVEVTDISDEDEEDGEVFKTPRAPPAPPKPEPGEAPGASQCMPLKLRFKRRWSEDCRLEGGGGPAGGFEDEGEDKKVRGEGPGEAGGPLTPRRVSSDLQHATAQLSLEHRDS
The method, boiled down:
(§1)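 Human transcription factors carrying a GST fusion were produced in yeast, bound to glutathione beads, tagged with DNA barcodes and pooled together with a tag-only sample. Each pool was held with 200 nmole of a random double-stranded 16-mer DNA library in Tris/NaCl/DTT/glycerol buffer for 30 min at room temperature, then washed, crosslinked in 0.1% formaldehyde, proximity-ligated with BsaI/T4 ligase (1 h, 37 °C), PCR-amplified and sequenced on an Illumina NextSeq500. Binding signal is the read frequency of each hexamer for a given factor divided by its frequency in the tag-only sample.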

The target of another experiment is T2, ETV3L (Homo sapiens, UniProt Q6ZN32 1-361).
T2 sequence: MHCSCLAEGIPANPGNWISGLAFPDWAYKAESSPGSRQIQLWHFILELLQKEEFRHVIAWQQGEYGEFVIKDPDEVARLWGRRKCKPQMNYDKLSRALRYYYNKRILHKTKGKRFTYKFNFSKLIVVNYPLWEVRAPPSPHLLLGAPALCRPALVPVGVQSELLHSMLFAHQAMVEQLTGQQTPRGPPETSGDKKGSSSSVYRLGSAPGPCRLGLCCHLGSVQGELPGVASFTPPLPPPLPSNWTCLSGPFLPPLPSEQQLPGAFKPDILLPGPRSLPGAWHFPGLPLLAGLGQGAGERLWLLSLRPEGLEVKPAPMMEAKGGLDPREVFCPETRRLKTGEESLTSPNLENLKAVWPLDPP
The method, boiled down:
as §1

A further experiment concerns the target T3, ETS2 (Homo sapiens, UniProt P15036 1-469).
T3 sequence: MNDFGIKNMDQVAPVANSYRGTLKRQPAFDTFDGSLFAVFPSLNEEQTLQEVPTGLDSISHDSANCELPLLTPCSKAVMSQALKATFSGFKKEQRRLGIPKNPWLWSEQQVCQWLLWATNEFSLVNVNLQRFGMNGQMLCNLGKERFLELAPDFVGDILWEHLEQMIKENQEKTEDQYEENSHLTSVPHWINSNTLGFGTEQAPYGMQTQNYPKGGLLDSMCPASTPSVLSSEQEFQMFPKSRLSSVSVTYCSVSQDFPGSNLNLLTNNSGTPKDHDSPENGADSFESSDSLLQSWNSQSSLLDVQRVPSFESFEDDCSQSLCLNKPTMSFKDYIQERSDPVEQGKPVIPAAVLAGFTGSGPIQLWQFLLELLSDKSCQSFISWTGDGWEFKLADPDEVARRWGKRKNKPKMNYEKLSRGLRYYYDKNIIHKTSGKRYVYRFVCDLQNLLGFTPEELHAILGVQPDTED
The method, boiled down: as §1

The target in the next experiment is T4, SPDEF (Homo sapiens, UniProt O95238 1-335).
T4 sequence: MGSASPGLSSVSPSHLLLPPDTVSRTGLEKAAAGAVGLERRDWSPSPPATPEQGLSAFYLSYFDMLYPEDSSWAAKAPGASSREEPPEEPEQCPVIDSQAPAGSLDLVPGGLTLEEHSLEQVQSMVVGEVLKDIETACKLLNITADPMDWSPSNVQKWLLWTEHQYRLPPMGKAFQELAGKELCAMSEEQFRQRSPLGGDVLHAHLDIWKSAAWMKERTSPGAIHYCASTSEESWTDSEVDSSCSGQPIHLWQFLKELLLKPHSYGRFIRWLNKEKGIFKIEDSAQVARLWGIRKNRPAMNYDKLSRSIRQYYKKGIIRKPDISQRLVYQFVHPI
In a few lines: as §1

The next experiment has as its target T5, ETV7 (Homo sapiens, UniProt Q9Y603 1-341).
T5 sequence: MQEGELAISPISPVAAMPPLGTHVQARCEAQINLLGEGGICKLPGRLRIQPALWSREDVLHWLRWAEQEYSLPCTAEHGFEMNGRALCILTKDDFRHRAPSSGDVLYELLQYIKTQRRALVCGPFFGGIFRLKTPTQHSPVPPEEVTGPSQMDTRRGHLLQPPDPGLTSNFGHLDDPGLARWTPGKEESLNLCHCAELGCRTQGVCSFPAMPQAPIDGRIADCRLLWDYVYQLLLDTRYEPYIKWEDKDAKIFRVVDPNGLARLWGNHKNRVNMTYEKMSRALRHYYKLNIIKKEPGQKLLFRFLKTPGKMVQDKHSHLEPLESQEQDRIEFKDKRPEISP
In a few lines: as §1

The target in another experiment is T6, ELF5 (Homo sapiens, UniProt Q9UKW6-2 1-255).
T6 sequence: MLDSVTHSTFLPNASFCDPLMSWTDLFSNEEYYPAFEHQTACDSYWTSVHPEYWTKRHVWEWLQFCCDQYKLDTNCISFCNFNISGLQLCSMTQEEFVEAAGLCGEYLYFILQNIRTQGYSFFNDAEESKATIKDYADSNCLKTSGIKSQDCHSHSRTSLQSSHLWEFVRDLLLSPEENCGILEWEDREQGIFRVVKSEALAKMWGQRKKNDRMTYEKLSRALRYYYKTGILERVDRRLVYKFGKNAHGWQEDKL
The method, boiled down:
as §1

The next experiment has as its target T7, ETV3 (Homo sapiens, UniProt P41162-2 1-143).
T7 sequence: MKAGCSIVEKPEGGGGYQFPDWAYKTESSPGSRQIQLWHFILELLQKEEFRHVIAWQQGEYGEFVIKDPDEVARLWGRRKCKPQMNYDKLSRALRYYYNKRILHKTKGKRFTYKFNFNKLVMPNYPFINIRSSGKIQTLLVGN
In a few lines:
as §1

The target of a further experiment is ETV6 (Homo sapiens, UniProt P41212 1-452). The method, boiled down:
as §1

ETV6, sequence (P41212 whole entry): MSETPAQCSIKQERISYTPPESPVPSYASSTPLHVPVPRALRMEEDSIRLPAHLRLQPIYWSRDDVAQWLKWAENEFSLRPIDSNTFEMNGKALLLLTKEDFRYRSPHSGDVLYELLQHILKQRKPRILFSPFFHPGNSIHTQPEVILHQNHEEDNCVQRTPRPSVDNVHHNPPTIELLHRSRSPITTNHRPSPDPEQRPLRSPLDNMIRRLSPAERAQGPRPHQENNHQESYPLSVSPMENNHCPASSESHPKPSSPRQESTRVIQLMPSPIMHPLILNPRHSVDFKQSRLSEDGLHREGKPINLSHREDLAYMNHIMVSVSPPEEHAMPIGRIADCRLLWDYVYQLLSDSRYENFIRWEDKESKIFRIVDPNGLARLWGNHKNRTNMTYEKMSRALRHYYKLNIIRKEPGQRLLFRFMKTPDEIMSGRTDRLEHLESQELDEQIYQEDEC

Consider CTGACA, for which the binding signal with ERF was 1.21 fold enrichment (6-mer frequency, TF over GST control); in the experiment with ETV3L, 1.34 fold enrichment (6-mer frequency, TF over GST control); with ETS2, 1.22 fold enrichment (6-mer frequency, TF over GST control); with SPDEF, 1.24 fold enrichment (6-mer frequency, TF over GST control); in the experiment with ETV7 it was 1.37 fold enrichment (6-mer frequency, TF over GST control); in the experiment with ELF5, 1.26 fold enrichment (6-mer frequency, TF over GST control). Further, the binding signal is 1.24 fold enrichment (6-mer frequency, TF over GST control) with ETV3 and 1.24 fold enrichment (6-mer frequency, TF over GST control) in the experiment with ETV6.
Take GTCCCC: the binding signal with ERF was 1.23 fold enrichment (6-mer frequency, TF over GST control); with ETV3L, 1.15 fold enrichment (6-mer frequency, TF over GST control); in the experiment with ETS2 it was 1.15 fold enrichment (6-mer frequency, TF over GST control); with SPDEF, 1.14 fold enrichment (6-mer frequency, TF over GST control); with ETV7, 1.27 fold enrichment (6-mer frequency, TF over GST control); in the experiment with ELF5 it was 1.13 fold enrichment (6-mer frequency, TF over GST control). Besides, the binding signal in the experiment with ETV3 was 1.14 fold enrichment (6-mer frequency, TF over GST control); with ETV6 it was 1.24 fold enrichment (6-mer frequency, TF over GST control).
On to GGAACA, for which the binding signal is 1.01 fold enrichment (6-mer frequency, TF over GST control) with ERF; 1.07 fold enrichment (6-mer frequency, TF over GST control) with ETV3L; 1.08 fold enrichment (6-mer frequency, TF over GST control) in the experiment with ETS2; 1.15 fold enrichment (6-mer frequency, TF over GST control) with SPDEF; 1.03 fold enrichment (6-mer frequency, TF over GST control) with ETV7; 1.28 fold enrichment (6-mer frequency, TF over GST control) with ELF5. For the same sequence, the binding signal was 1.14 fold enrichment (6-mer frequency, TF over GST control) with ETV3 and 1.02 fold enrichment (6-mer frequency, TF over GST control) with ETV6.
Take CGACGA: the binding signal with ERF is 1.12 fold enrichment (6-mer frequency, TF over GST control); in the experiment with ETV3L, 1.13 fold enrichment (6-mer frequency, TF over GST control); in the experiment with ETS2 it was 1.13 fold enrichment (6-mer frequency, TF over GST control); in the experiment with SPDEF, 1.13 fold enrichment (6-mer frequency, TF over GST control); with ETV7 it was 1.11 fold enrichment (6-mer frequency, TF over GST control); with ELF5, 1.09 fold enrichment (6-mer frequency, TF over GST control). In addition, the binding signal was 1.12 fold enrichment (6-mer frequency, TF over GST control) with ETV3 and 1.17 fold enrichment (6-mer frequency, TF over GST control) in the experiment with ETV6.
Regarding TCCGGA, the binding signal was 2.04 fold enrichment (6-mer frequency, TF over GST control) in the experiment with ERF; 2.42 fold enrichment (6-mer frequency, TF over GST control) with ETV3L; 2.66 fold enrichment (6-mer frequency, TF over GST control) with ETS2; 3.16 fold enrichment (6-mer frequency, TF over GST control) with SPDEF; 2.24 fold enrichment (6-mer frequency, TF over GST control) in the experiment with ETV7; 3.19 fold enrichment (6-mer frequency, TF over GST control) in the experiment with ELF5. In addition, the binding signal with ETV3 is 2.84 fold enrichment (6-mer frequency, TF over GST control); with ETV6 it was 2.7 fold enrichment (6-mer frequency, TF over GST control).
On to CACCCT, for which the binding signal was 1.09 fold enrichment (6-mer frequency, TF over GST control) with ERF; 1.26 fold enrichment (6-mer frequency, TF over GST control) with ETV3L; 1.09 fold enrichment (6-mer frequency, TF over GST control) with ETS2; 1.13 fold enrichment (6-mer frequency, TF over GST control) in the experiment with SPDEF; 1.04 fold enrichment (6-mer frequency, TF over GST control) with ETV7; 1.11 fold enrichment (6-mer frequency, TF over GST control) in the experiment with ELF5. Besides, the binding signal in the experiment with ETV3 is 1.24 fold enrichment (6-mer frequency, TF over GST control); with ETV6, 1.05 fold enrichment (6-mer frequency, TF over GST control).
Consider ACGCCC, for which the binding signal with ERF was 1.24 fold enrichment (6-mer frequency, TF over GST control); in the experiment with ETV3L it was 1.17 fold enrichment (6-mer frequency, TF over GST control); in the experiment with ETS2 it was 1.12 fold enrichment (6-mer frequency, TF over GST control); with SPDEF, 1.07 fold enrichment (6-mer frequency, TF over GST control); in the experiment with ETV7 it was 1.03 fold enrichment (6-mer frequency, TF over GST control); with ELF5, 1.05 fold enrichment (6-mer frequency, TF over GST control). Moreover, the binding signal was 1.15 fold enrichment (6-mer frequency, TF over GST control) with ETV3 and 1.13 fold enrichment (6-mer frequency, TF over GST control) in the experiment with ETV6.
For CCCCCA, the binding signal is 1.06 fold enrichment (6-mer frequency, TF over GST control) in the experiment with ERF; 1.21 fold enrichment (6-mer frequency, TF over GST control) with ETV3L; 1.19 fold enrichment (6-mer frequency, TF over GST control) with ETS2; 1.22 fold enrichment (6-mer frequency, TF over GST control) with SPDEF; 1.11 fold enrichment (6-mer frequency, TF over GST control) in the experiment with ETV7; 1.24 fold enrichment (6-mer frequency, TF over GST control) with ELF5. Besides, the binding signal in the experiment with ETV3 is 1.3 fold enrichment (6-mer frequency, TF over GST control); with ETV6, 1.19 fold enrichment (6-mer frequency, TF over GST control).
